Results from article PMC5540273 (PLoS ONE, 2017).

The molecules below were run on EPHA5. Settings: concentration: 1 μM, replicates: in singlicate; n = 1.
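Also: KINOMEscan kinase panel screen.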

| SMILES | %Inh |
| --- | --- |
| COc1cc(Nc2nccc(N3CCC(NC(=O)C4COc5ccccc5O4)C3)n2)cc(OC)c1OC (centres unmarked) [GSK1379761] | 0% |
| COc1cccc(-n2cnc3c(N)ncnc32)c1 [SKF-97416] | 3% |
| CC(C)(C)c1ccc(C(=O)Nc2cn3cc(-c4ccccc4)ccc3n2)cc1 | 0% |
| COc1ccc(-c2coc3ccc(-c4nnc(SCc5cccc(C#N)c5)o4)cc23)cc1 | 21% |
| OCCCNc1nccc(-c2c(-c3cccc(C(F)(F)F)c3)nn3cc(C(F)(F)F)ccc23)n1 [GW630813] | 0% |
| COC(=O)c1c(-c2ccccc2)c2cc(Br)ccc2c(=O)n1Cc1ccc(S(C)(=O)=O)cc1 | 16% |
| Cc1cc(Nc2nc(-c3cccc(C)n3)nc3ccccc23)ccn1 [GW872411] | 0% |
| Nc1ncnc2c1ncn2-c1ccc(Cl)cc1 [AH2635] | 0% |
| CN(C)c1cc(-c2ccc3c(N)n[nH]c3c2)nc(N)n1 [GSK2219329] | 0% |
| COc1ccc(-c2cc3c(C)nc(N)nc3n([C@H]3CC[C@H](OCCO)CC3)c2=O)cn1 | 11% |
| O=C(NCc1cccs1)c1cc(C(=O)c2c(Cl)cccc2Cl)c[nH]1 [GW823670] | 0% |
| COc1cc2ncn(-c3cc(OCc4ccncc4Br)c(C(N)=O)s3)c2cc1OC [GW854278] | 0% |
| Cc1nnc(-c2ccc(C)c(-c3ccc(C(=O)O)cc3)c2)o1 [GW608005] | 0% |
| Cc1nc(N(C)[C@H]2CN(C(=O)CC#N)CC[C@H]2C)c2cc[nH]c2n1 | 2% |
| O=C1NC(=O)C(c2ccccc2)=C1Nc1cccc(O)c1 [SB-390534] | 0% |
| COc1ccc(Nc2nccc(N3CCC(NS(=O)(=O)c4ccc(NC(C)=O)cc4)C3)n2)cc1 (centres unmarked) [GSK1379729] | 7% |
| COC(=O)c1c(-c2ccccc2)c2cc(Br)ccc2c(=O)n1Cc1ccc(NC(=O)CCC(=O)O)cc1 | 7% |
| Cl.NS(=O)(=O)c1cccc(Nc2cc(-c3ccc(F)cc3)n[nH]2)c1 [GW824645] | 0% |
| Fc1cccc(CSc2nnc(-c3ccc4c(c3)CCO4)o2)c1 | 7% |

| SMILES | %Inh |
| --- | --- |
| Cl.c1ccc(Cn2cnc3cc(Nc4ncnc5ccccc45)ccc32)cc1 [GW272142] | 0% |
| CN1C(=O)C(Nc2cc(Cl)c(O)c(Cl)c2)=C(c2ccc(Cl)cc2)C1=O [SB-404321] | 8% |
| COc1cc(OC)cc(-c2cc3cnc(N)nc3nc2NC(=O)NC(C)(C)C)c1 | 0% |
| Nc1ncnc2c1ncn2-c1cccc2ccccc12 [SKF-97184] | 0% |
| COc1cccc(C2=C(N(C)c3ccccc3)C(=O)NC2=O)c1 [SB-334865] | 0% |
| Cc1ccc(Oc2ccc(Nc3ncnc4cc[nH]c34)cc2C)cn1 | 16% |
| CN1C(=O)C(Nc2ccccc2)=C(c2ccccc2)C1=O [SB-300079] | 4% |
| CCc1nc(-c2cccc(C)c2)c(-c2ccncc2)s1 | 2% |
| Cc1cccc(-c2nc(Nc3ccc4c(cnn4C)c3)c3ccccc3n2)n1 [GW876731] | 1% |
| Nc1n[nH]c2nnc(-c3ccccc3)c(-c3ccccc3)c12 [GW554060] | 0% |
| CCS(=O)c1ccc(-c2coc3ccc(-c4nnc(C)o4)cc23)cc1 (centres unmarked) | 4% |
| COc1ccc(CNC(=O)NC2CCN(c3ccnc(Nc4ccc(F)cc4)n3)C2)cc1 (centres unmarked) [GSK1379706] | 0% |
| COc1ccc(-n2cnc3c(N)ncnc32)cc1 [SKF-97236] | 4% |
| COc1ccc(-c2cc3c(C)nc(N)nc3n([C@H]3CC[C@H](O)CC3)c2=O)cn1 | 0% |
| Nc1ncnc2c1ncn2-c1cccc(F)c1 [SKF-97560] | 0% |
| Cc1cccc(-c2cc(-c3c[nH]nc3-c3ccccn3)ccn2)c1 [GW679395] | 0% |
| Cc1c(Cn2c(C)nn3c(=O)cc(N4CCO[C@H](C)C4)nc23)cccc1C(F)(F)F [GSK2373690] | 1% |
| CCCNC(=O)Nc1ccc(Oc2ncnc3ccn(C)c23)cc1 | 12% |

The molecules below were run on EPHA6. Settings: concentration: 1 μM, replicates: in singlicate; n = 1.

| SMILES | %Inh |
| --- | --- |
| COc1cc(Nc2nccc(N3CCC(NC(=O)C4COc5ccccc5O4)C3)n2)cc(OC)c1OC (centres unmarked) [GSK1379761] | 0% |
| COc1cccc(-n2cnc3c(N)ncnc32)c1 [SKF-97416] | 0% |
| CC(C)(C)c1ccc(C(=O)Nc2cn3cc(-c4ccccc4)ccc3n2)cc1 | 0% |
| COc1ccc(-c2coc3ccc(-c4nnc(SCc5cccc(C#N)c5)o4)cc23)cc1 | 26% |
| OCCCNc1nccc(-c2c(-c3cccc(C(F)(F)F)c3)nn3cc(C(F)(F)F)ccc23)n1 [GW630813] | 0% |
| COC(=O)c1c(-c2ccccc2)c2cc(Br)ccc2c(=O)n1Cc1ccc(S(C)(=O)=O)cc1 | 45% |
| Cc1cc(Nc2nc(-c3cccc(C)n3)nc3ccccc23)ccn1 [GW872411] | 0% |
| Nc1ncnc2c1ncn2-c1ccc(Cl)cc1 [AH2635] | 0% |
| CN(C)c1cc(-c2ccc3c(N)n[nH]c3c2)nc(N)n1 [GSK2219329] | 0% |
| COc1ccc(-c2cc3c(C)nc(N)nc3n([C@H]3CC[C@H](OCCO)CC3)c2=O)cn1 | 11% |
| O=C(NCc1cccs1)c1cc(C(=O)c2c(Cl)cccc2Cl)c[nH]1 [GW823670] | 0% |
| COc1cc2ncn(-c3cc(OCc4ccncc4Br)c(C(N)=O)s3)c2cc1OC [GW854278] | 0% |
| Cc1nnc(-c2ccc(C)c(-c3ccc(C(=O)O)cc3)c2)o1 [GW608005] | 9% |
| Cc1nc(N(C)[C@H]2CN(C(=O)CC#N)CC[C@H]2C)c2cc[nH]c2n1 | 0% |
| O=C1NC(=O)C(c2ccccc2)=C1Nc1cccc(O)c1 [SB-390534] | 10% |
| COc1ccc(Nc2nccc(N3CCC(NS(=O)(=O)c4ccc(NC(C)=O)cc4)C3)n2)cc1 (centres unmarked) [GSK1379729] | 31% |
| COC(=O)c1c(-c2ccccc2)c2cc(Br)ccc2c(=O)n1Cc1ccc(NC(=O)CCC(=O)O)cc1 | 31% |
| Cl.NS(=O)(=O)c1cccc(Nc2cc(-c3ccc(F)cc3)n[nH]2)c1 [GW824645] | 0% |
| Fc1cccc(CSc2nnc(-c3ccc4c(c3)CCO4)o2)c1 | 0% |

| SMILES | %Inh |
| --- | --- |
| Cl.c1ccc(Cn2cnc3cc(Nc4ncnc5ccccc45)ccc32)cc1 [GW272142] | 10% |
| CN1C(=O)C(Nc2cc(Cl)c(O)c(Cl)c2)=C(c2ccc(Cl)cc2)C1=O [SB-404321] | 0% |
| COc1cc(OC)cc(-c2cc3cnc(N)nc3nc2NC(=O)NC(C)(C)C)c1 | 0% |
| Nc1ncnc2c1ncn2-c1cccc2ccccc12 [SKF-97184] | 0% |
| COc1cccc(C2=C(N(C)c3ccccc3)C(=O)NC2=O)c1 [SB-334865] | 0% |
| Cc1ccc(Oc2ccc(Nc3ncnc4cc[nH]c34)cc2C)cn1 | 26% |
| CN1C(=O)C(Nc2ccccc2)=C(c2ccccc2)C1=O [SB-300079] | 0% |
| CCc1nc(-c2cccc(C)c2)c(-c2ccncc2)s1 | 0% |
| Cc1cccc(-c2nc(Nc3ccc4c(cnn4C)c3)c3ccccc3n2)n1 [GW876731] | 0% |
| Nc1n[nH]c2nnc(-c3ccccc3)c(-c3ccccc3)c12 [GW554060] | 28% |
| CCS(=O)c1ccc(-c2coc3ccc(-c4nnc(C)o4)cc23)cc1 (centres unmarked) | 12% |
| COc1ccc(CNC(=O)NC2CCN(c3ccnc(Nc4ccc(F)cc4)n3)C2)cc1 (centres unmarked) [GSK1379706] | 0% |
| COc1ccc(-n2cnc3c(N)ncnc32)cc1 [SKF-97236] | 0% |
| COc1ccc(-c2cc3c(C)nc(N)nc3n([C@H]3CC[C@H](O)CC3)c2=O)cn1 | 0% |
| Nc1ncnc2c1ncn2-c1cccc(F)c1 [SKF-97560] | 0% |
| Cc1cccc(-c2cc(-c3c[nH]nc3-c3ccccn3)ccn2)c1 [GW679395] | 13% |
| Cc1c(Cn2c(C)nn3c(=O)cc(N4CCO[C@H](C)C4)nc23)cccc1C(F)(F)F [GSK2373690] | 0% |
| CCCNC(=O)Nc1ccc(Oc2ncnc3ccn(C)c23)cc1 | 8% |
